PubChem BioAssay AID463173 (ICCB-Longwood Screening Facility, Harvard Medical School, 2010)
Screen size: about 52,000 compounds; about 4,300 (8.3%) were called active. The full list was thinned out, with actives kept by preference. Values without a mark were called inactive. Rule as the data show it: active = survival mostly below about 52% (no sharp cut-off); inactive = mostly above about 56%.

Test system: DeltatarO mutant
Assay: growth inhibition of S. aureus wild type versus tarO mutant, primary screen, teichoic acid synthesis inhibitors, RN4220, OD600 (AID 463173)
Settings: OD600, 18 h, stronger effect = lower value, screened at 18.75 µg/mL (by protocol)

Row | SMILES | survival
1 | CCCSc1nc2sc3c(c2c(=O)n1-c1ccccc1)CCC(C)C3 (stereo not drawn) | 2% (active)
2 | COc1ccccc1NC(=O)CSc1nc2nccnc2c(=O)n1CCc1c[nH]c2ccccc12 | 38% (active)
3 | CCOc1ccc(CC(=O)Nc2cccc(-c3nc4cccnc4s3)c2C)cc1 | 90%
4 | NC(=O)c1nc(-c2ccc(F)c(F)c2)nc2c1[nH]c(=O)n2-c1cccc(Cl)c1 | 86%
5 | CCOc1cc(C(=O)NCC(c2ccc(N(C)C)cc2)N2CCOCC2)cc(OCC)c1OCC (stereo not drawn) | 101%
6 | NC(=O)c1ccc2nc(N)sc2c1 | 102%
7 | O=C(O)CCOc1ccc2c(c1)OCCO2 | 82%
8 | c1cn(CCCNc2ncnc3sc4c(c23)CCCCC4)cn1 | 65%
9 | COc1ccc(Cl)cc1NC(=O)c1cc(S(=O)(=O)N(C)Cc2ccccc2)ccc1F | 74%
10 | CC(CNC(=O)c1ccc(CSc2nc3ccncc3n2Cc2ccccc2)cc1)c1ccccc1 (stereo not drawn) | 78%
11 | COc1ccc(N2CCN(C(=O)Cn3ncc4c3-c3cc(C)ccc3OC4)CC2)cc1 | 122%
12 | CCOc1ccc(CCNC(=O)CSCc2nc(-c3cccc(C)c3)oc2C)cc1OCC | 82%
13 | O=C(Nc1ccc(S(=O)(=O)N2CCCCC2)cc1)C1CCCCC1 | 97%
14 | CCc1ccc(NC(=O)Cn2c(=O)n(CCCCC(=O)NCc3ccc4c(c3)OCO4)c(=O)c3ccccc32)cc1 | 87%
15 | CC1=C(C(=O)Nc2ccccc2C)C(c2ccncc2)n2nc(SCc3ccccc3Cl)nc2N1 (stereo not drawn) | 62%
16 | CC(C)Oc1ccccc1NC(=O)CSc1nccn1C | 60%
17 | CCOC(=O)c1cc(-c2ccc(C)cc2)nn1Cc1ccccc1 | -12% (active)
18 | CC(C)CC(C(=O)NCC1CCN(Cc2ccc(F)cc2)CC1)N1Cc2ccccc2C1=O (stereo not drawn) | 94%
19 | COc1ccccc1-c1cc(C(=O)Nc2cc(OC)c(OC)c(OC)c2)no1 | 25% (active)
20 | CCCCc1ccc(NC(=O)CSc2nnc3[nH]c(=O)cc(C)n23)cc1 | 95%
21 | CCCCCn1c(=N)c(S(=O)(=O)c2ccc(C)cc2)cc2c(=O)n3cc(C)ccc3nc21 | 84%
22 | COc1cc(OC)c(NC(=O)C(C)n2c(=O)cc(-c3ccccc3)c3c(C)nn(C)c32)cc1Cl (stereo not drawn) | 83%
23 | CN(c1ccccc1)S(=O)(=O)c1ccc(NC(=O)c2nc(S(C)(=O)=O)ncc2Cl)cc1 | -1% (active)

Row | SMILES | survival
24 | Cc1ccc(C)c(CNC(=O)c2ccc3c(c2)nc2n3CCOC2)c1 | 67%
25 | CC1CCCc2sc3nc(SCC(=O)c4ccc(Br)cc4)nc(N)c3c21 (stereo not drawn) | 42%
26 | Cc1ccc(CNc2nc(-c3ccco3)nn2C(=O)c2ccccc2[N+](=O)[O-])cc1 | 111%
27 | COc1ccccc1NC(=O)CSc1nnc(NC(=O)Nc2ccc(C)cc2)s1 | 58%
28 | CCSc1nc(-c2cccc(Cl)c2)nc2c1Cc1c(CO)cnc(C)c1O2 | 116%
29 | CCOc1ccc(NC(=O)C2CCC(CNS(=O)(=O)c3ccc4c(c3)CCCC(=O)N4)CC2)cc1 (stereo not drawn) | 47% (active)
30 | COc1ccc(OC)c(-c2noc(N3CCN(c4cc(C)ccc4C)CC3)n2)c1 | 87%
31 | O=C(CSc1nnc(-c2cccs2)o1)Oc1ccccc1Cl | 81%
32 | CCCCNCc1cccn1-c1sc2c(c1C#N)CCCC2 | 109%
33 | NCc1nc2cccnc2n1Cc1ccccc1Cl | 81%
34 | O=C(CSc1c2c(nc3ccc(Cl)cc13)CCCC2)NCc1ccccc1Cl | 119%
35 | Cc1ccc(CNC(=O)c2cnc(N3CCCCC3)c3ccccc23)cc1 | 80%
36 | COc1ccc(Br)c2c1-c1nc(NC(=O)c3ccccc3F)sc1C2 | 69%
37 | N#C/C(=C\c1ccc(OCc2ccc(Cl)cc2Cl)cc1)c1nc2ccccc2[nH]1 | 103%
38 | CCOc1ccccc1Oc1ncnc2c1oc1ccccc12 | 83%
39 | CCc1ccc(-n2c(=O)c3c4c(sc3n(CC(=O)c3ccc(Cl)cc3)c2=O)CCC4)cc1 | 142%
40 | CCc1ccc(OCC(=O)NC(Cc2c[nH]c3ccccc23)C(=O)O)cc1 (stereo not drawn) | 40% (active)
41 | COc1ccc(CNC(=O)c2ccc(-c3nc(CSc4ccccc4)c(C)o3)cc2)cc1OC | 78%
42 | COc1ccc(-n2nc3cc(C)c(NC(=O)c4ccc(-c5ccc(Br)cc5)o4)cc3n2)cc1 | 37% (active)
43 | CCN(CC)S(=O)(=O)c1nnc(NC(=O)COc2ccccc2)s1 | 100%
44 | COc1cccc(NC(=O)CCS(=O)(=O)c2ccc3c(c2)oc(=O)n3C)c1 | 89%
45 | COc1ccccc1C(=O)Nc1ccccc1C(=O)OCc1cc(=O)n2ccsc2n1 | -5% (active)
46 | Cc1ccc(Sc2c(C)nn(C(C)(C)C)c2OC(=O)C(C)(C)C)cc1 | -10% (active)

Row | SMILES | survival
47 | Cc1ccc(C(=O)COC(=O)c2cc(-c3ccc(Cl)cc3)nc3ccccc23)cc1 | 136%
48 | Cc1nccn1S(=O)(=O)c1c(C(C)C)cc(C(C)C)cc1C(C)C | 86%
49 | CN(C)S(=O)(=O)c1ccc(C(=O)NCCSc2c(-c3ccccc3)[nH]c3ccccc23)cc1 | 68%
50 | COc1ccc(C(=O)n2cnnc2N)cc1 | 103%
51 | Cc1cccc(CNC(=O)c2ccc3c(c2)N(C)C(=O)C2CCCCN32)c1 (stereo not drawn) | 0% (active)
52 | O=C(Nc1nnc(S(=O)(=O)N2CCCc3ccccc32)s1)c1ccc(Cl)cc1 | 15% (active)
53 | COc1ccc(-c2nc3ccccc3o2)cc1NC(=O)c1cccnc1 | 45% (active)
54 | CCOc1ccc(CNC(=O)Cn2cc3c(n2)-c2c(oc(C(=O)N4CCOCC4)c2C)CC3)cc1 | 72%
55 | COCC(=O)NCc1ccc2c(c1)OCO2 | 104%
56 | CCCN(CCC)S(=O)(=O)c1ccc(C(=O)Nc2cccc(-c3nc4ccccc4[nH]3)c2)cc1 | 99%
57 | O=C(NCCN1CCOCC1)c1ccncc1 | 96%
58 | CCCCN(C)CCNC(=O)Cn1ncc2c([nH]c3ccccc32)c1=O | 8% (active)
59 | CC1CCN(CC(=O)Nc2ccc3ccccc3c2)CC1 | 107%
60 | CC1=Nc2cc(C(=O)NCc3ccccc3Cl)ccc2Sc2c(C)ccc(C)c21 | 79%
61 | COc1ccccc1CCNC(=O)Cc1c(C)c2ccc(O)cc2oc1=O | 57%
62 | Cc1cc(C)c(NC(=O)C2CCN(C(=O)N3CC(C)Oc4ccc(Cl)cc43)CC2)c(C)c1 (stereo not drawn) | 56%
63 | CCOC(=O)C1CCN(C(=O)c2ccc3c(c2)sc2nc(-c4ccccc4)cn23)CC1 | 54% (active)
64 | CC(C)NC(=O)c1ccc(NC(=O)N2CCCCc3ccccc32)cc1 | 70%
65 | Cc1ccc(C)c(N2CCN(C(=O)c3cccc(-n4c(C)nc5cccnc54)c3)CC2)c1 | 78%
66 | COc1ccc(C2CC(=O)N(Cc3ccc(F)cc3)c3ccccc3S2)cc1 (stereo not drawn) | 28% (active)
67 | CCc1cccc(NC(=O)C(Cc2ccccc2)NS(=O)(=O)c2ccc3c(c2)c(=O)n(C)c(=O)n3C)c1 (stereo not drawn) | 54%
68 | Cn1cc(-c2cc3n(n2)CCC(=O)N3CCCC(=O)Nc2ccccc2F)c2ccccc21 | 134%
